Test results reported in PubChem BioAssay (NCI).
The panel holds about 83,000 compounds, 20% with a hit somewhere; the sample as a whole holds those more often.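 Compound tested at a single concentration for 48 hours in 96-well plates; a percent growth value below 10 was scored as active.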 The source made the active and inactive calls.

What was measured:
Assay in all cases: NCI-60 one-dose screen, 48 h (100 = growth as untreated, 0 = no growth, -100 = all killed)
Details in all cases: 10 µM unless noted
[1] = tested on: EKVX NSCLC
[2] = tested on: SN12C renal
[3] = tested on: UO-31 renal
[4] = tested on: TK-10 renal
[5] = tested on: ACHN renal
[6] = tested on: A498 renal
[7] = tested on: CCRF-CEM leukemia
[8] = tested on: MOLT-4 leukemia
[9] = tested on: CAKI-1 renal

Measured: growth

COc1cc(/C=C/c2ccc3c(Br)cc(Br)c(O)c3n2)ccc1O
inactive: [1] 23.1% | [2] 52.8% | [4] 30.3% | [5] 22%
active: [3] 0.12% | [6] -4.9% | [7] -24.5%

Cc1ccc2nc(CN(CCN(Cc3nc4ccc(C)cc4[nH]3)Cc3nc4ccc(C)cc4[nH]3)Cc3nc4ccc(C)cc4[nH]3)[nH]c2c1
active: [1] -97.5% | [2] -96.7% | [3] -73.7% | [4] -80.9% | [5] -99.2% | [6] -94% | [7] -61.7%

c1ccc2c(c1)cnc1ccccc12
inactive: [1] 115% | [2] 95.5% | [3] 95.2% | [4] 116% | [5] 100% | [7] 97.8%
active: [6] -7.57%

Nc1cc2nc3ccccc3oc-2cc1=O
active: [2] -48.8% | [3] -40.2% | [6] -7.02%
inactive: [1] 61% | [4] 173% | [5] 53.3% | [7] 94%

CC(=O)OC1Oc2cc(C)c(C)cc2-c2oc(=O)c(-c3ccc(F)cc3)cc21 (configuration not stated)
inactive: [1] 81.7% | [2] 83.2% | [3] 62.2% | [4] 120% | [5] 89.5% | [6] 47.9% | [7] 36%

CC(OC(=O)Nc1cccc(Cl)c1)C(=O)O (configuration not stated)
inactive: [1] 103% | [2] 92.7% | [3] 90.7% | [4] 102% | [5] 97.4% | [6] 23.2% | [7] 101%

O=c1cc(N2CCOCC2)oc2c(-c3ccc4c(c3)OCCO4)csc12
inactive: [2] 20.2% | [7] 28%
active: [1] 9.76% | [3] 1% | [4] -14.5% | [5] 6.19% | [6] -41% | [8] 4.69%

Cc1n(Cc2ccc3ccccc3n2)cc[n+]1Cc1ccc2ccccc2c1
inactive: [1] 48.3% | [3] 81% | [4] 37.8% | [5] 88.5% | [7] 16.3%
active: [2] 1.98% | [6] -2.15% | [8] 5.13%

CCOC(=O)C(=CNc1ccccc1Cl)C(=O)OCC
active: [6] 5.74%
inactive: [1] 106% | [2] 101% | [3] 89.1% | [4] 99.3% | [5] 79.2% | [7] 85.8%

CCSc1ccc([C@@H]2[C@@H](O)C(=O)N2c2cc(OC)c(OC)c(OC)c2)cc1
active: [6] -10.6%
inactive: [1] 52.3% | [2] 38.8% | [3] 50.5% | [4] 77.2% | [5] 32.7% | [7] 11.9% | [8] 10.8%

CCOc1ccc([C@@H]2[C@@H](Oc3ccccc3)C(=O)N2c2cc(OC)c(OC)c(OC)c2)cc1
inactive: [1] 43.5% | [2] 31.4% | [3] 35.3% | [4] 48.1% | [5] 25.3%
active: [6] -9.61% | [7] 7.6% | [8] 5.59%

N#Cc1c(NN)n(C2OC(CO)C(O)C2O)c2ncnc(N)c12 (configuration not stated)
active: [1] -0.0983% | [3] -23.5% | [5] 7.45% | [6] -17.8% | [7] -22.3%
inactive: [2] 16.1% | [4] 11.2%

CCCCN(CCCC)CCC(=O)c1ccc(OC)c2ccccc12
inactive: [1] 92.8% | [2] 94.9% | [3] 57.9% | [4] 97.8% | [5] 92.3% | [6] 107% | [7] 35.7% | [8] 28.6%

CCCCN(CCCC)CCCN=c1nc2c(c(N)n1-c1ccccc1)c(=S)n(-c1ccccc1)c(=S)n2-c1ccccc1
active: [1] -74.2% | [2] -99.2% | [3] -80.9% | [4] -89.6% | [5] -95.8% | [6] -100% | [7] -78.4% | [8] -55.8%

Cc1ccc2oc(=O)cc(-c3nc4ccc([N+](=O)[O-])cc4[nH]3)c2c1
inactive: [1] 62.6% | [2] 59.7% | [3] 51.7% | [4] 62% | [5] 63% | [6] 43.7% | [7] 51.6% | [8] 39.6%

CC(=O)OC1Oc2cc(C)c(C)cc2-c2oc(=O)c(-c3cc4ccccc4oc3=O)cc21 (configuration not stated)
inactive: [1] 115% | [2] 114% | [3] 96.2% | [4] 156% | [5] 71.9% | [6] 75% | [7] 94%

C1=C\CCCCN2CC[C@H]3[C@H](CCCC/C=C\CCCN4C[C@@H](CCCCC/1)C[C@@H]3C4)C2
active: [6] -11.8% | [7] 7.61%
inactive: [1] 108% | [2] 81.2% | [3] 14.6% | [4] 109% | [5] 23.4%

COc1ccc(/C(=C\c2cc(OC)c(OC)c(OC)c2)C(=O)N2CCNCC2)cc1
inactive: [1] 105% | [2] 101% | [3] 83.4% | [4] 94.6% | [5] 98% | [6] 85.6% | [7] 96.1% | [8] 87.2%

CCSc1ccc([C@@H]2[C@@H](N)C(=O)N2c2cc(OC)c(OC)c(OC)c2)cc1
inactive: [1] 41% | [2] 49.6% | [3] 49.4% | [4] 58.9% | [5] 50.7% | [7] 11.6% | [8] 13.1%
active: [6] 3.94%

CC1(C)C(N(O)C(=O)Nc2ccc(Cl)cc2)N(c2ccc(Cl)cc2)C(=O)N1CC(=O)N/N=C/C=C/c1ccc([N+](=O)[O-])o1 (configuration not stated)
inactive: [1] 29.8% | [3] 12.8% | [9] 68%
active: [2] -21.4% | [4] 4.58% | [5] 9.18% | [8] -21.5%

CC(=O)c1cc(C(=O)c2ccc3c(c2)Sc2ccccc2N3)c2c(C)cccn12
active: [6] -5.33%
inactive: [1] 38.1% | [2] 35.5% | [3] 34.1% | [4] 56.9% | [5] 32.4% | [7] 16.3% | [8] 12%

CCOc1c(C#N)c2c(N)ncnc2n1C1OC(CO)C(O)C1O (configuration not stated)
inactive: [1] 58.4% | [2] 39.2% | [4] 88.4% | [5] 33.9%
active: [3] 6.4% | [6] -13% | [7] -8.09%

CCCCc1n(Cc2ccc3ccccc3n2)cc[n+]1Cc1ccc2ccccc2n1
inactive: [1] 50.9% | [3] 83.5% | [4] 27.6% | [5] 96.1% | [7] 23.3% | [8] 14.9%
active: [2] 4.6% | [6] 7.39%

O=C(O)Cn1ccc2ccccc21
inactive: [1] 102% | [2] 113% | [3] 76.4% | [4] 153% | [5] 99.9% | [6] 110% | [7] 98.4%

COc1ccc(/C=C(/C(=O)N2CCN(c3ccccc3)CC2)c2cc(OC)c(OC)c(OC)c2)cc1N
active: [6] -2.34% | [7] 8.84%
inactive: [1] 41.1% | [2] 40.1% | [3] 52.1% | [4] 63.5% | [5] 35.1% | [8] 10.1%

O=c1[nH]cnc2nc[nH]c12
inactive: [1] 81.6% | [2] 96.7% | [3] 94.2% | [4] 115% | [5] 103% | [6] 87.9% | [7] 120%
active: [8] -45.9%

COCCOCCOCc1n(Cc2ccc3ccccc3n2)c2ccccc2[n+]1Cc1ccc2ccccc2c1
inactive: [1] 31% | [3] 79.2% | [5] 71.1%
active: [2] 5.5% | [4] -8.46% | [6] -15.8% | [7] 1.17% | [8] -20.5%

CC(=O)OC1Oc2ccccc2-c2oc3nc(=N)n(C)c-3cc21 (configuration not stated)
inactive: [1] 122% | [2] 108% | [3] 88.6% | [4] 155% | [5] 110% | [6] 138% | [7] 77%

Cc1ccc(NC(=O)c2[nH]c(SCCN(C)C)nc2-c2ccc(F)cc2)cc1Nc1ccc2ncn(C)c(=O)c2c1
inactive: [1] 75.2% | [2] 64.6% | [3] 31.4% | [4] 63% | [5] 69% | [6] 61.2% | [7] 61.6% | [8] 41.2%

Cc1ccccc1CNc1ncnc2[nH]ncc12
inactive: [1] 71.6% | [2] 112% | [3] 37% | [4] 83.8% | [5] 87.2% | [6] 93.9% | [7] 146%
active: [8] -58.2%

COc1ccc(/C=C(/C(=O)N2CCN(c3ccccc3)CC2)c2cc(OC)c(OC)c(OC)c2)cc1O
inactive: [1] 41% | [2] 31.4% | [3] 45.6% | [4] 64% | [5] 33.1%
active: [6] -3.6% | [7] 8.16% | [8] 8.78%

CC(=O)[C@@]1(O)[C@H](C)C[C@H]2[C@@H]3C=C(C)C4=Cc5c(cnn5-c5ccccc5)C[C@]4(C)[C@H]3[C@@H](O)C[C@@]21C
inactive: [1] 13.2% | [2] 41.3% | [4] 34.5% | [5] 42.3%
active: [3] -4.99% | [6] -16.8% | [7] -28%

C=C(C)c1ccc(/C=N/NC(N)=S)cc1
active: [1] 7.97%
inactive: [2] 93.3% | [3] 78.6% | [4] 103% | [5] 93.2% | [6] 98.4% | [7] 64% | [8] 75.3%

CC(C)NCCCCCNc1cc(O)cc2cccnc12
inactive: [2] 59% | [3] 88.4% | [4] 124% | [5] 102% | [6] 79.1% | [7] 94.3% | [8] 16%
active: [1] -8.81%
